ssDAF-12 act = activates DAF-12 receptor from parasite S. stercoralis; HEK293 ssDAF-12/GRIP1 lit1-tk-luc reporter, luminescence; % of 3 µM dafachronic acid response; 1% of 370,000 active; activation, % at 6.8 µM; AID 652126;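 active = activation above the mean over all tested compounds plus 3 SD, cut at about 0.9% in these data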;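 note: 0% = DMSO-only wells and 100% = 3 µM delta7-dafachronic acid wells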
DAX1 inh-1 = DAX1 (NR0B1) inhibition, primary screen | HEK293T StAR-luciferase reporter, SF-1/DAX-1 repression relief | inhibition, % at 6.8 µM | 1.1% of 370,000 active | AID 652010;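 active = inhibition above the mean over all tested compounds plus 3 SD, cut at about 3.6% in these data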;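 note: 0% = DAX-1 cells with DMSO and 100% = cells lacking DAX-1 with DMSO; higher inhibition means more luminescence from relief of DAX-1 repression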
DAX1 inh-2 = inhibitors of human orphan nuclear receptor DAX1 (NR0B1); P51843; HEK293 Gal4-DAX1 luciferase reporter, luminescence; inhibition, % at 6.75 µM; 0.99% of 340,000 active; AID 504766;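 active = inhibition above the mean over all tested compounds plus 3 SD, cut at about 4.2% in these data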;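 note: 0% = DAX1-transfected cells with DMSO and 100% = empty-vector control cells with DMSO; inhibition shows as a rise in luminescence from relieved DAX1 repression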
Target sequence (P51843 207-470 limits assumed): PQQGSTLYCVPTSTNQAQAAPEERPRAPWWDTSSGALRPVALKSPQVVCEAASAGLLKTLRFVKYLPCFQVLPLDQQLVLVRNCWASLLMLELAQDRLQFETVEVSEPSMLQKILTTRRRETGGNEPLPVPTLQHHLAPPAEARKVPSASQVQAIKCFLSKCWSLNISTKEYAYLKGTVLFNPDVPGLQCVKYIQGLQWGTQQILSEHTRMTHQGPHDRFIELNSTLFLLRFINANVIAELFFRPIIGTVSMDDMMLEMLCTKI
hcDAF12 agonist = H. contortus DAF-12 activation, primary screen; AID 652067; 1.4% of 370,000 active; HEK293 hcDAF-12 lit1-tk-luc reporter, luminescence; 0% DMSO, 100% Δ7-dafachronic acid; activation, % at 6.8 µM;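 active = activation above the mean of all tested compounds plus 3 SD, cut at about 5.5% in these data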;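 note: 100% = response to 3 µM Δ7-dafachronic acid high control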
hgDAF-12 ag = hgDAF-12 agonism, primary luciferase screen; HEK293 GAL4-hgDAF12 UAS-luciferase reporter, agonist luminescence; normalized to butyrate control; activation, % at 6.8 µM; 1.8% of 370,000 active;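 active = activation above a cutoff set at the mean of all screened compounds plus 3 SD, cut at about 10% in these data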;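 note: 0% = DMSO wells and 100% = sodium butyrate wells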
FXN GAA850 act = activators of GAA850 frataxin (FXN) promoter. 0.56% of 360,000 active. activation, % at 6 µM. AID 540364. HEK293 lucGAA850 FXN promoter luciferase reporter, 24 h; percent of 10 µM SAHA response;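 active = activation above the average of all compounds screened plus 3 SD, cutoff fixed separately per campaign, cut at about 7.5% in these data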;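 note: 0% = DMSO wells and 100% = 10 µM SAHA wells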
hgDAF12 conf = hgDAF-12 agonism, confirmation assay; AID 743050; 80% of 3,300 active; shares compounds with hgDAF-12 ag; HEK293 GAL4-hgDAF12 luciferase reporter, agonist mode; percent of butyrate response; activation, % at 6.8 µM;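 active = mean activation over triplicate wells above the hit cutoff derived from the earlier primary screen, cut at about 11% in these data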;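 note: 0% = DMSO low control and 100% = 2 mM sodium butyrate high control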
LXR ag 2 = activates human LXR-beta, counter-screen for DAF-12 agonists; shares compounds with hgDAF-12 ag; HEK293 Gal4-LXR luciferase reporter, 24 h; activation, % at 6.8 µM; 3,300 tested, under 10 active; AID 743051;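 active = mean activation of the triplicate above a set limit carried over from the primary screen, none filed active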
Numbers without * were called inactive; x = not tested or not shown. In the library only some 4.5% were active in any assay of this set; here they are far more common.

SMILES | ssDAF-12 act | DAX1 inh-1 | DAX1 inh-2 | hcDAF12 agonist | hgDAF-12 ag | FXN GAA850 act | hgDAF12 conf | LXR ag 2
Cc1cccc(N=Nc2cnc(N)s2)c1 | -1 | 1 | 4.4* | 4 | 18* | 7 | 7 | 0
O=C(O)CCC(=O)Nc1cc(C(F)(F)F)cc(C(F)(F)F)c1 | -1 | 0 | 3 | 1 | 0 | -1 | x | x
CC(=O)c1sc(N/N=C\c2ccc(N(C)C)cc2)nc1C | 0 | 2 | 4.5* | 3 | 14* | 6 | 16* | 1
Oc1cc2c(cc1CN1CCc3ccccc3C1)OCO2 | 0 | -1 | 0 | 0 | 1 | 4 | x | x
CCOc1ccc(C(=O)Nc2ccc3[nH]ncc3c2)cc1 | 0 | 2 | -2 | 5 | 16* | 4 | 15* | 1
N#Cc1ccccc1OCC(=O)NC(=O)NCc1ccccc1 | -2 | 0 | 2 | 1 | 4 | 1 | x | x
N/C(=N\OC(=O)COc1ccc(Br)cc1Cl)c1ccncc1 | 0 | 4.0* | 2 | 6.3* | 14* | 7 | 16* | 1
CCOC(=O)c1ccc(NC(=O)/C=C/c2cccs2)cc1 | 0 | 1 | 0 | 2 | 19* | 6 | 9 | 0
COc1ccccc1/C=C/CN1CCSCC1 | -1 | 0 | 0 | -1 | 16* | 1 | 0 | 0
O/N=C/c1ccc(OCc2ccccc2)c(Br)c1 | 0 | 1 | 1 | 3 | 16* | 5 | 22* | 1
Cc1ccc(-c2cc(-c3nnc(SCC(=O)Nc4ccc(OCc5ccccc5)cc4)n3N)[nH]n2)cc1 | -1 | -2 | x | -1 | 4 | x | x | x
Cc1cc(NS(=O)(=O)c2ccc3c(c2)CCC(=O)N3)ccc1Cl | -1 | x | x | -2 | -1 | x | x | x
Nc1ccccc1SCc1cn2cccnc2n1 | 0 | 1 | 2 | 4 | 14* | 1 | 4 | 0
CC(=O)Oc1ccc2occ(-c3ccccc3)c2c1 | 0 | 1 | 0 | 1 | 10 | 1 | x | x
COc1cccc(NC(=O)Nc2nc3ncccn3c2-c2ccc(C)cc2)c1 | 0 | 0 | x | 0 | 14* | x | 6 | 0
CCOc1ccc(NS(=O)(=O)c2ccc(C(=O)NCC3(N(C)C)CCCCC3)cc2)cc1 | -2 | 4 | 1 | 0 | 1 | -1 | x | x
COc1ccc(C/C(N)=N/O)cc1 | -1 | 0 | 0 | 0 | 1 | 0 | x | x
COc1ccc(OCCCSc2ncccn2)cc1 | 0 | 0 | 1 | 3 | 14* | 3 | 11* | 0
CCn1c(=O)n(CC(=O)N2CCOCC2)c(=O)c2ccccc21 | -1 | 0 | x | -1 | 0 | x | x | x
Cc1ccc(-c2nc3ccccn3c2C=O)cc1 | 1 | 2 | 2 | 5.8* | 14* | 3 | 12* | 0
Brc1ccc(Cn2c(-c3ccc(Br)o3)nc3ccccc32)o1 | -1 | 1 | 0 | -2 | 0 | 3 | x | x
O=C(CSc1nnc(-c2ccc(Cl)cc2)n1-c1ccccc1)Nc1ccc2c(c1)OCCO2 | -1 | 0 | x | -3 | 0 | x | x | x
CCOc1ccc(-n2c(=O)c3c4c(sc3n(CC(=O)NCC3CCCO3)c2=O)CCCC4)cc1 (configuration not stated) | -2 | 0 | -2 | -1 | 4 | 1 | x | x
Oc1ccccc1N1CCN(c2ccc3ccccc3n2)CC1 | 1 | 2 | 2 | 5 | 16* | 3 | 15* | 1
CC1=Nc2ccccc2N=C(NC(=O)c2ccccc2)C1c1ccc(Cl)cc1 (configuration not stated) | 0 | 2 | 1 | 0 | 18* | 3 | -3 | 0
SMILES | ssDAF-12 act | DAX1 inh-1 | DAX1 inh-2 | hcDAF12 agonist | hgDAF-12 ag | FXN GAA850 act | hgDAF12 conf | LXR ag 2
COc1ccc2nc(SCc3cccc(C)c3)nc(C)c2c1 | -1 | 1 | 1 | 1 | 15* | 6 | 14* | 0
O=C(/C=C/c1ccc(S(=O)(=O)N2CCOCC2)cc1)NCc1ccccc1Cl | -2 | -1 | -1 | -2 | -2 | 0 | x | x
Cc1ccc(C(=O)NN=Cc2ccc3c(c2)OCO3)cc1 | 0 | 1 | 1 | 1 | 15* | 6 | 12* | 0
OC[C@H]1O[C@@H](c2nc3ccc(-c4nc(-c5ccc(Br)cc5)no4)cc3[nH]2)C[C@@H]1O | 0 | 4.4* | x | 4 | 14* | 2 | 9 | 1
CCc1nc2nc(C)c(NS(=O)(=O)c3ccc(CC(C)C)cc3)c(=O)n2[nH]1 | -1 | 0 | -1 | -2 | 3 | 2 | x | x
Cc1cccc(N(C(=O)Nc2ccccc2)C2=NCC(C)S2)c1 (configuration not stated) | -1 | 1 | 4 | 2 | 15* | 3 | 4 | 0
CC(=O)N[C@H]1C[C@@H]2O[C@H](CO)CC[C@@H]2O[C@@H]1CCc1ccc(-c2ccc(F)cc2)cc1 | -1 | 0 | x | -1 | -1 | x | x | x
Cc1ccccc1C(=O)N=c1sccn1C | -1 | 0 | 2 | 1 | 2 | -1 | x | x
O=c1c(-c2ccc3c(c2)OCCO3)coc2cc(OC3OC(CO)C(O)C(O)C3O)ccc12 (configuration not stated) | 0 | 4 | 1 | 5.8* | 17* | 5 | 14* | 1
Cc1cc(C)n2nc(C(=O)Nc3ccc4c(c3)OCO4)cc2n1 | 0 | 4.2* | 2 | 4 | 15* | 3 | 15* | 1
O=C(NC1CCCCN(Cc2cccc(Cl)c2)C1=O)c1ccc2ccccc2c1 (configuration not stated) | -2 | 0 | x | -2 | 3 | x | x | x
Oc1cccc(/C=N\Nc2nncc(-c3ccccc3)n2)c1 | 0 | 1 | 1 | 3 | 16* | 4 | 12* | 1
Cc1cc(C(=O)COC(=O)c2ccc(O)cc2)c(C)n1Cc1ccco1 | 0 | 4.2* | 1 | 6.0* | 13* | 3 | 16* | 0
COC(=O)c1sccc1-c1ccc(C(=O)Nc2ccccc2)o1 | 0 | 2 | 3 | 6 | 13* | 3 | 13* | 1
COc1cc(Cn2cc([C@]34C[C@H]5C(=O)N(C)CC(=O)N5[C@H]3N(S(=O)(=O)c3ccccc3)c3ccccc34)c3ccccc32)cc(OC)c1 | -1 | x | x | 2 | 8 | x | x | x
Cc1ccc(C)c(S(=O)(=O)NCC(=O)N2CCCC2)c1 | -1 | 1 | -1 | 2 | 2 | 1 | x | x
Cc1ccccc1CNC(=O)c1cccc2c1C(=O)N(Cc1cccnc1)C2 | -1 | -1 | x | -2 | -3 | x | x | x
O=C(COC(=O)C1CCN(S(=O)(=O)c2cc([N+](=O)[O-])ccc2Cl)CC1)Nc1ncc(Cl)cc1Cl | 0 | 0 | 0 | 2 | -2 | -2 | x | x
C/C(=N/OCc1ccc(Br)cc1)c1ccccn1 | 0 | 3.7* | 2 | 5 | 23* | 6 | 22* | 1

Bioassay records from PubChem.
